Screens as filed in PubChem.
ADAM10 inh – ADAM10 inhibition, QFRET primary screen; recombinant ADAM10, EDANS/DABCYL FRET peptide cleavage, 3 h; inhibition, % at 7 µM; 370,000 compounds, 0.62% hits;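 active = inhibition above a per-campaign cutoff equal to the mean of compounds falling between control-based bounds plus 3 SD, cut at about 20% in these data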;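 also: 0% = DMSO wells while the 100% control is not disclosed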
proKLK7 act – activates the human kallikrein-7 zymogen; P49862; purified proKLK7, EDANS-DABCYL substrate fluorescence; 100% is mature enzyme control, 0% vehicle; activation, % at 7 µM; 370,000 compounds, 0.9% hits;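 active = activation above the mean of all tested compounds plus 3 SD, computed per campaign excluding outliers beyond control limits, cut at about 13% in these data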
FGF22 binding – binders of recombinant human FGF22 by thermal shift | SYPRO orange fluorescence; percent of sucrose octasulfate shift, DMSO zero | activity (Tm shift, normalised), % at 9.99 µM | 340,000 compounds, 1.5% hits | AID 651658;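 active = mean Tm shift, scaled 0 neutral to 100 positive control, at about 1.3% or above, every replicate too, limit read from the data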
ADAM17 inh – inhibitors of human ADAM17 | P78536 | recombinant ADAM17, EDANS/DABCYL FRET peptide cleavage | inhibition, % at 6.95 µM | 370,000 compounds, 0.83% hits | AID 720648;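 active = inhibition above the mean of compounds lying between control limits plus 3 SD, set per campaign, cut at about 8.5% in these data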;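 also: 0% = DMSO-only wells as the low control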
Target sequence (P78536 215-824 limits assumed): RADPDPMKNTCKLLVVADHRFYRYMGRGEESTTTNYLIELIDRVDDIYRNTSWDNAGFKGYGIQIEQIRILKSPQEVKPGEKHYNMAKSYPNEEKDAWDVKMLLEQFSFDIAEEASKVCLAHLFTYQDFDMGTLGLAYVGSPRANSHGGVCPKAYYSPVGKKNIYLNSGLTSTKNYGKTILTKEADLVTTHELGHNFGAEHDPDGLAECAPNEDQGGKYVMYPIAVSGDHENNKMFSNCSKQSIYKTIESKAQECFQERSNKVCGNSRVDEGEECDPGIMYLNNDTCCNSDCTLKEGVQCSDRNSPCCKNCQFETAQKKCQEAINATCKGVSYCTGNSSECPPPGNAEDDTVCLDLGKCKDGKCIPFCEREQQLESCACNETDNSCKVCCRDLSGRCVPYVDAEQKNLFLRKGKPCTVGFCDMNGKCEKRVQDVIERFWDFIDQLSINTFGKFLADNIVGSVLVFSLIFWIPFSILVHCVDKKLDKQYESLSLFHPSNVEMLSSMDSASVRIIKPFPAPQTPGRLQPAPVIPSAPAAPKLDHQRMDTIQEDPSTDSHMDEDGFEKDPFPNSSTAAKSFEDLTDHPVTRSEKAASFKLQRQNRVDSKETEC
Ecoli rRNA inh – inhibits bacterial ribosomal RNA function over humanized ribosomes. AID 720706. GFP signal change (wild-type ribosome), % (no concentration beside the values). 350,000 compounds, 1.6% hits. E. coli WT GFP vs humanized-ribosome RFP mutants, fluorescence, 24 h; hits give low values; DMSO median 0, no signal -100;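 active = significant combined selectivity score with lowered wild-type GFP, culture density cut under 30%, mutant RFP and density less affected; inactive = any of these conditions unmet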
proKLK7 act conf – proKLK7 activation, confirmation | shares compounds with proKLK7 act | purified proKLK7, EDANS-DABCYL substrate fluorescence; scaled: vehicle 0, mature enzyme 100 | activation, % at 7 µM | 3,200 compounds, 68% hits;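 active = activation, as change over the incubation, above the mean of all tested compounds plus 3 SD, cut at about 13% in these data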
EDANS-DABCYL int – optically interferes with EDANS-DABCYL signal, flagging KLK7 hits | shares compounds with proKLK7 act | EDANS-DABCYL substrate fluorescence interference, no enzyme, 4 h; solvent 0%, active enzyme control 100% | activation, % at 7 µM | 3,200 compounds, 80% hits | AID 686952;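 active = activation above the all-compound mean plus 3 SD, ignoring values outside control-based bounds, cut at about 4.8% in these data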;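 also: value is the 4 h activation minus the activation read at time zero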
EDANS interf – counter-screen for kallikrein-7 activators: EDANS-DABCYL interference, dose response; shares compounds with proKLK7 act; EDANS-DABCYL peptide fluorescence interference, no enzyme; EC50, µM; 250 compounds, 20% hits; AID 720493;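 active = compounds that raise the fluorescence signal in this interference counterscreen, with EC50 at or below 10 µM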;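 also: intact quenched peptide substrate alone read at 355 nm excitation and 520 nm emission; signal is fluorescence gain from T0 to T4 after four hours at room temperature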
* marks the source's active call; other numbers are inactive results; i = inactive; . = not tested or not shown. Compounds with a hit are over-represented: about 3.8% of the library has one in this group of screens.

SMILES	ADAM10 inh	proKLK7 act	FGF22 binding	ADAM17 inh	Ecoli rRNA inh	proKLK7 act conf	EDANS-DABCYL int	others
c1cc(-c2ccc(CN3CCOCC3)cc2)n2ccnc2c1	i	24*	0	-416	17	21*	22*
CCCC(=O)Nc1ccc2c(c1)C(=O)N(C)C[C@@H](OC)[C@H](C)CN(CC1CCCC1)[C@@H](C)CO2	.	.	.	.	0	.	.
Cc1ccc2nc3nc(NCC4CCCO4)c(C(=O)NC4CCCC4)cc3c(=O)n2c1 (stereo unspecified)	i	24*	.	i	.	-3	-11
CCN(CC)C(=O)[C@H]1C[C@H](CC(=O)NCCc2ccccn2)C(=O)N2CCc3c([nH]c4cc(-c5ccco5)ccc34)[C@]12C	i	147*	0	-151	19	64*	79*
C[C@@H]1CN([C@@H](C)CO)C(=O)c2cc(/C=C/c3ccccc3)cnc2O[C@@H]1CN(C)C(=O)c1ccc2c(c1)OCO2	.	.	0	.	-4	.	.
CCCNC(=O)N1CC2(CCN(C(=O)CN(C)C)CC2)c2c(n(C)c3cc(OC)ccc23)[C@H]1CO	.	.	0	.	3	.	.
O=C(C[C@H]1CC[C@@H]2[C@H](COC[C@@H](O)CN2S(=O)(=O)c2ccccc2Cl)O1)NCc1ccccc1Cl	.	.	0	.	1	.	.
CC(C)CC#Cc1cnc2c(c1)C(=O)N([C@@H](C)CO)C[C@H](C)[C@H](CN(C)Cc1ccccn1)O2	.	.	0	.	1	.	.
O=C(C[C@H]1C[C@H](C(=O)N2CCOCC2)[C@@]2(CCC3CCCC3)c3[nH]c4cc(-c5ccco5)ccc4c3CCN2C1=O)NCCN1CCOCC1	-289	91*	-1	-78	17	90*	101*
Cc1c(C(=O)Nc2cc(F)cc(F)c2)cnn1-c1ccccc1	0	0	0	-2	2	.	.
Cc1ccc(OC(=O)c2cccc(S(=O)(=O)N(C)C)c2)c(-n2nc3ccccc3n2)c1	14	0	.	5	.	.	.
CN(C)C=Nc1ccc2nc3c(cc2c1)[nH]c1ccccc13	i	49*	0	i	-8	50*	41*	EDANS interf=>69
COc1ccc(NC(=O)c2cc(-c3ccco3)nc3ccccc23)cc1	-27	15*	0	-12	-4	14*	20*
Cc1cc(C)cc(N(CC(=O)O)S(=O)(=O)c2c(C)noc2C)c1	-3	0	0	0	8	.	.
CC(C)CCn1c(NCCN(C)C)nc2c1c(=O)[nH]c(=O)n2C	7	0	.	-4	.	.	.
CC(C)CC#Cc1ccc([C@@H]2[C@H]3CN(S(C)(=O)=O)CC(=O)N3[C@H]2CO)cc1	.	.	.	.	-1	.	.
Cc1cccc(-c2cnc3cccnn23)c1	i	34*	0	-243	5	27*	35*
CC(C)OCCCNC(=O)c1cc(-c2cccs2)nc2ccccc12	i	15*	0	i	6	13*	13*
OC[C@H]1[C@H]2c3ccccc3NC[C@H]2N1Cc1ccccc1Cl	.	.	0	.	1	.	.
COC(=O)C1=CN(Cc2ccc(OC)c(OC)c2)C=C(C(=O)OC)C1c1cccc(OC)c1OC	i	-16	0	i	-10	.	.
O=C(NCc1ccco1)c1cccc(-c2cncc3nccn23)c1	i	16*	1	-323	5	20*	19*
COc1cc2cc(Oc3ccc4ccc(=O)oc4c3)c(=O)oc2cc1O[C@@H]1O[C@H](CO)[C@@H](O)[C@H](O)[C@H]1O	-225	25*	.	-61	.	36*	49*
N#Cc1c(N)n(CCCN2CCOCC2)c2nc3ccccc3nc12	i	47*	.	i	.	68*	79*
CCCN1CCN(CCCNC(=O)c2cc3c(s2)-c2ccccc2OC3)CC1	i	38*	0	i	-8	71*	76*
NC(=O)COC(=O)c1cc(-c2ccco2)nc2ccccc12	i	161*	0	-223	8	63*	72*
SMILES	ADAM10 inh	proKLK7 act	FGF22 binding	ADAM17 inh	Ecoli rRNA inh	proKLK7 act conf	EDANS-DABCYL int	others
CS(=O)(=O)Nc1ccc(C(=O)Nc2ccc3ccccc3c2)cc1	-35	13*	0	-23	-9	1	1
Cc1noc(C)c1NC(=O)Nc1ccc2c(c1)C(=O)N([C@@H](C)CO)C[C@H](C)[C@H](CN(C)Cc1ccncc1)OCCCC[C@@H](C)O2	.	.	0	.	1	.	.
COc1ccc2[nH]c(=O)cc(C(=O)O)c2c1	i	20*	0	-171	6	39*	45*
COc1ccccc1-c1c(C)oc2c(CN3CCCC(C)C3)c(O)ccc2c1=O (stereo unspecified)	i	45*	0	i	-2	72*	69*
Cc1ccsc1/C=C1\Oc2cc(O)ccc2C1=O	-22	15*	0	-7	-2	21*	24*
CN1C(=O)c2ccccc2N(C)C1c1ccc(F)cc1 (stereo unspecified)	i	19*	0	-437	-12	27*	14*	EDANS interf=>69
CCN(CC)S(=O)(=O)c1cccc(-c2cn3cccnc3n2)c1	i	21*	0	i	5	38*	25*	EDANS interf=>70
C[C@@H](NC(=O)[C@H]1[C@H](CO)[C@H]2Cn3c(ccc(C4=CCCCC4)c3=O)[C@@H]1N2)c1ccccc1	.	.	0	.	0	.	.
C[C@@H]1CN([C@H](C)CO)C(=O)c2cc(NS(C)(=O)=O)ccc2O[C@@H]1CN(C)S(=O)(=O)c1ccccc1	.	.	.	.	0	.	.
CCCCCCCCn1c2c(c(=N)c3ccccc31)CCC2	-28	1	0	-14	-59	.	.
CC(=O)Cc1nsc(NC(=O)c2ccc(Br)o2)n1	1	0	0	-6	-27	.	.
CN(C(=O)C1CCOC1)c1nnc(-c2ccncc2)s1 (stereo unspecified)	-124	46*	.	-35	.	65*	70*
CC1(C)CC(=O)/C(=C(\O)CCCN2C(=O)c3ccccc3C2=O)C(=NCC(=O)O)C1	1	0	43	-1	20	.	.
CO[C@@H]1CN(C)C(=O)c2cc(NC(C)=O)ccc2OC[C@H](C)N(Cc2cccnc2)C[C@H]1C	.	.	.	.	1	.	.
COc1cc(Cn2c3ccc(NC(=O)CC(C)C(F)(F)F)cc3c(=O)n2C)ccc1F (stereo unspecified)	i	17*	1	-372	3	-7	-7
